From PubChem BioAssay (Tox21) come the findings set out here.

Values joined by “and” are separate entries in the source; they are usually repeats but may differ in a detail not shown here. Equal values may be shown once. Records with an inconclusive call do not appear. Some structures have more than one record in an assay (separate samples or runs), and their calls can disagree. Active and inactive are the calls of the source. Unless noted, calls come from the whole dose curve; as a rule, active = well fitted curve in the direction sought with a large enough effect in the repeat runs; inconclusive = weak or mixed curves; inactive = no such curve, though single readings can be large; an effect the other way counts as inactive or inconclusive.

In test [1] the target is Retinoic acid receptor RXR-alpha (Homo sapiens) (UniProt P19793). As to the kind of experiment: qHTS assay to identify small molecule agonists of the RXR signaling pathway (AID 1159527; calls by dose curve; note: nearly all actives have a fitted effect of over 35% in size; note: potency is the fitted concentration of half-maximal effect). The procedure, abridged: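 Reporter activation is measured as beta-lactamase activity via FRET substrate cleavage (emission 460/530 nm) in HEK 293T cells expressing an RXR-alpha-driven bla construct, following 16 hr compound exposure at 37 C.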

Test [2] is described as follows: qHTS assay to identify small molecule agonists of the RXR signaling pathway - cell viability counter screen (AID 1159529). For activity change, negative = cytotoxicity: series mostly up to about 77 µM. Note: nearly all actives have a fitted effect of over 50% in size. Note: potency is the fitted concentration of half-maximal effect. The procedure, abridged:
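Tox21 10K compounds were tested for cytotoxicity against GeneBLAzer RXR-alpha HEK 293T cells grown in 2% charcoal-stripped FBS. Exposure lasted 16 hr at 37 C, 5% CO2; viability read by CellTiter-Glo luminescence.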

A short description of test [3]: qHTS assay to identify small molecule antagonists of the retinoid acid receptor (RAR) signaling pathway - cell viability counter screen (AID 1159551). Note: nearly all actives have a fitted effect of over 35% in size. Note: potency is the fitted concentration of half-maximal effect. The procedure, abridged:
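Measured by luminescent ATP detection, viability reflects C3RL4 cells treated 6 h at 37 C with test chemicals in the presence of 1 uM (final) retinol.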

Test [4] is described as follows: qHTS assay to identify small molecule antagonists of the retinoic acid receptor (RAR) signaling pathway (AID 1159552; note: nearly all actives have a fitted effect of over 50% in size). The procedure, abridged:
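Overnight-plated C3RL4 reporter cells get compound, then retinol to 1 uM final; plates sit 6 hr at 37 C, 5% CO2. A luciferase reagent is added and light output recorded after 30 min at room temperature.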

Test [5] can be described thus: qHTS assay to identify small molecule agonists of the retinoic acid receptor (RAR) signaling pathway (AID 1159553). Note: potency is the fitted concentration of half-maximal effect. The procedure, abridged: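 6 hr compound exposure (DMSO vehicle) of overnight-plated C3RL4 RARE-luc cells at 37 C; luminescence quantified after 30 min RT with luciferase reagent.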
Test [6] can be described thus: qHTS assay to identify small molecule antagonists of the estrogen related receptor (ERR) signaling pathway from Tox21 library - cell viability counter screen (AID 1224834). Note: nearly all actives have a fitted effect of over 30% in size. Note: potency is the fitted concentration of half-maximal effect. The procedure, abridged: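 Seeded ERR cells were rested 6 h at 37 C/5% CO2 before compounds, positive and negative controls or DMSO were added. Incubation continued for 17.5 h, and viability was then quantified by CellTiter-Fluor fluorescence.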

Test [7] in a line: qHTS assay to identify small molecule antagonists of the estrogen related receptor (ERR) signaling pathway (AID 1224819;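 note: luminescence from an ERR-driven luciferase reporter measured with One-Glo reagent; series mostly up to about 46 µM; nearly all actives have a fitted effect of over 50% in size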). The procedure, abridged:
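Compounds dissolved in DMSO were pin-transferred onto ERR cells that had been plated 6 h earlier, and cells were then incubated 18 h at 37 C; signal was luciferase luminescence via One-Glo.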

The nature of test [8]: qHTS assay to identify small molecule agonists of the estrogen related receptor (ERR) signaling pathway (AID 1224820). The procedure, abridged: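 Luminescence readout (One-Glo, 30 min RT) from NTP-supplied ERR cell line exposed to compounds for 18 h at 37 C. Cells seeded 2,000 per well and pre-incubated 6 h before pin-tool compound transfer.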
Test [9] is described as follows: qHTS assay to identify small molecule antagonists of the estrogen related receptor signaling pathway with the pleiotropic PPARgamma coactivator (PGC) cell viability counter screen (AID 1224822; note: series mostly up to about 46 µM). The procedure, abridged:
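Counter screen for cell viability: PGC/ERR cells, 6 h pre-incubation after plating, 17.5 h compound exposure at 37 C, fluorescence from CellTiter-Fluor after 30 min.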

Test [10] is described as follows: qHTS assay to identify small molecule agonists of the estrogen related receptor signaling pathway with the pleiotropic PPARgamma coactivator (PGC) (AID 1224823). The procedure, abridged: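 Luminescence readout (One-Glo, 30 min RT) from PGC/ERR cell line treated 18 h at 37 C with pin-tool-delivered DMSO compound solutions; cells plated 6 h before dosing. Quantitative HTS format.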
% is set by controls: 0 for no effect and ±100 for the full control effect.

Chain of Retinoic acid receptor RXR-alpha (Homo sapiens) (P19793 whole entry, looked up): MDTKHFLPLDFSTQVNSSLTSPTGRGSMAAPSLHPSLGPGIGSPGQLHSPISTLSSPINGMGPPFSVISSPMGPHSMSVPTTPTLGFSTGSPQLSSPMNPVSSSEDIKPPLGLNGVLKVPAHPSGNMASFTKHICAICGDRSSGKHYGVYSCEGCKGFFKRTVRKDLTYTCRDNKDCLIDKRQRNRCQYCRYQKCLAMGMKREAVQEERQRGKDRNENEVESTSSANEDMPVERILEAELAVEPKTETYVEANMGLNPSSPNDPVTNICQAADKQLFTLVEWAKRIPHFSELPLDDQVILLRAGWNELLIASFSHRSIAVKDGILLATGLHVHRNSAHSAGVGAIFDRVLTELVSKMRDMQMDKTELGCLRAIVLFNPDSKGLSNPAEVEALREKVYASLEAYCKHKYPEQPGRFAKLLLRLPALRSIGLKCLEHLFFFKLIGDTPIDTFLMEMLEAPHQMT

On to `Nc1nc(=S)[nH][nH]1`, for which the Potency entry in test [1], in [2], in [3], in [4], in test [5] and in test [6] was “inactive” throughout.
For the compound `Cc1ccc(N)cc1C`, the Potency result in test [1], in test [2], in test [3], in test [4] and in test [6] was “inactive” in each case. Besides, in test [5], the Potency was 69.1 µM (active).
As to `c1ccc(CN2CCNCC2)cc1`, the Potency result in test [1], in test [2], in test [3], in test [4] and in test [6] was “inactive” each time.
As to `O=C(CBr)OCc1ccccc1`, the Potency result in test [1], in [2], in test [3], in test [4], in test [5] and in test [6] was “inactive” throughout.
As to `NCC(CC(=O)O)c1ccc(Cl)cc1` (stereo unspecified), the activation in test [1] was 1.21% [at 0.29 µM] (inactive). In addition, the activity change, negative = cytotoxicity in test [2] was 15% [at 0.29 µM] (inactive); in test [3], -0.97% [at 0.349 µM] (inactive). The result in [7], in [8] and in test [10] was inactive. Further, in test [9], the Potency result is “inactive”.
As to `COc1cc(CC(C)N)cc2c1OCO2` (stereo unspecified), the Potency entry in [1], in test [2], in test [3], in test [4], in test [5] and in test [6] was “inactive” throughout.
In the case of `C[C@H]1CNCCc2ccc(Cl)cc21`, the Potency entry in test [1], in [2], in [3], in test [4], in [5] and in [6] was “inactive” in each case.
Take `CC/C(=N\OC/C=C/Cl)C1=C(O)CC(C2CCOCC2)CC1=O` (stereo unspecified): the Potency entry in test [1], in test [2], in test [3] and in test [6] was “inactive” each time.
As to `CC1C(=O)C[C@]2(C(C)C)C[C@H]12` (stereo partly specified), the Potency entry in test [1], in test [2], in [3], in test [4], in test [5] and in [6] was “inactive” throughout.
As to `Cc1ccccc1CCl`, the Potency result in [1], in test [2], in test [3], in [4], in test [5] and in test [6] was “inactive” throughout.
As to `Clc1cc(Cl)c(Cl)c(Cl)c1`, the Potency entry in test [1], in test [2], in [3], in test [4], in test [5] and in test [6] was “inactive” each time.
`CC(Cl)Cl`: the Potency entry in [1], in test [2], in [3], in test [4], in test [5] and in [6] was “inactive” throughout.
Consider `COC(=O)C(Cl)C(=O)OC`, for which the Potency entry in test [1], in [2], in test [3], in test [4], in test [5] and in [6] was “inactive” each time.
Consider `Cc1ccc2ccccc2c1`, for which the Potency result in [1], in test [2], in [3] and in [6] was “inactive” throughout.
As to `O=[N+]([O-])c1ccccc1CCl`, the Potency result in test [1], in [2], in test [3] and in [6] was “inactive” throughout.
On to `O=C(O)c1ccccc1C(=O)Nc1cccc2ccccc12`, for which the Potency entry in test [1], in test [2], in test [3], in test [4], in test [5] and in [6] was “inactive” in each case.
Consider `Cl/C=C\Cl`, for which the Potency entry in test [1], in test [2], in [4], in test [5] and in test [6] was “inactive” in each case.
`CCn1cc[n+](C)c1`: the Potency result in test [1] was “inactive and 19.8 µM (active)”; in test [6], “inactive and 30.9 µM (active)”. The Potency entry in test [2] and in test [3] was “inactive” throughout.
As to `C=CC(=O)OC`, the Potency result in test [1], in test [2], in test [3], in [4], in test [5] and in test [6] was “inactive” each time.
For the compound `Cn1sc(Cl)cc1=O`, the Potency entry in test [1], in test [2], in test [3], in test [4], in [5] and in test [6] was “inactive” throughout.
For `O=NN1CCNCC1`, the Potency result in [1], in test [2], in test [3], in test [4], in [5] and in test [6] was “inactive” in each case.
With `C=COC(C)=O`, the Potency entry in test [1], in test [2], in [3], in test [4], in test [5] and in test [6] was “inactive” each time.
As for `CC1Sc2c(C(=O)O)c(=O)c3cc(F)c(N4CCNCC4)cc3n21` (stereo unspecified), the Potency entry in [1], in test [2], in test [3], in test [4], in test [5] and in test [6] was “inactive” throughout.
For `Clc1cccc2ccccc12`, the Potency result in [1], in test [2], in test [3] and in test [6] was “inactive” in each case.
Regarding `Brc1ccc(Oc2ccccc2)cc1`, the Potency entry in test [1], in [3] and in test [6] was “inactive” throughout. Further, in [2], the Potency is 31.7 µM (active) and inactive.
In the case of `CCBr`, the Potency entry in test [1], in [2], in [4], in test [5] and in test [6] was “inactive” throughout.
On to `CCCCCC[N+](=O)[O-]`, for which the Potency entry in test [1], in test [2], in test [3] and in [6] was “inactive” each time.
As for `C=CC(=O)OCC(C)O` (stereo unspecified), the Potency result in test [1], in test [2], in test [4], in test [5] and in test [6] was “inactive” each time.
`O=C1C(=O)c2cccc3cccc1c23`: the Potency result in [2] is “inactive”.
The same measure, in the same setting: the entry for `Clc1ccc(C2(Cn3cncn3)CC(Br)CO2)c(Cl)c1` (stereo unspecified) is “inactive”.
`CN1C[C@H](CNC(=O)OCc2ccccc2)C[C@@H]2c3cccc4c3c(cn4C)C[C@H]21`: the Potency entry in test [2], in test [3], in test [4] and in test [5] was “inactive” in each case.
In the case of `C#CCOC(C(=O)OCCN(C)C)(c1ccccc1)c1ccccc1`, the Potency result in [2], in test [3], in test [4] and in test [5] was “inactive” in each case.
For `CCO[C@H]1O[C@@H]2OC3(C)CC[C@H]4[C@H](C)CC[C@@H]([C@H]1C)[C@@]24OO3`, the Potency entry in test [2], in test [3], in test [4] and in test [5] was “inactive” in each case.
With `CC(O)(CS(=O)(=O)c1ccc(F)cc1)C(=O)Nc1ccc(C#N)c(C(F)(F)F)c1` (stereo unspecified), in [2], the Potency is 22.7 µM (active). Besides, the Potency result in test [3], in [4], in test [5], in [9] and in test [6] was “inactive” throughout. The result in test [8] and in test [10] was inactive.
In the case of `CC(=O)C(C)(C)C`, the Potency result in test [2], in test [3], in [4], in test [5] and in test [6] was “inactive” throughout.
As to `C=CC[C@]1(O)CC[C@H]2[C@@H]3CCC4=CC(=O)CCC4=C3C=C[C@@]21C`, the Potency in test [2] is 23.9 µM (active); in [3], 33.5 µM (active).
As to `CCOP(=S)(Oc1ccc([N+](=O)[O-])cc1)c1ccccc1` (stereo unspecified), the Potency result in [2], in [3], in test [4], in test [5] and in test [6] was “inactive” throughout.
As for `CCCC(=O)Cl`, the Potency entry in test [2], in [3], in test [4], in test [5] and in [6] was “inactive” throughout.
On to `CCCCCCC#N`, for which the Potency entry in test [2], in test [3], in test [4], in [5] and in test [6] was “inactive” each time.
As for `O=S1OC[C@@H]2[C@H](CO1)[C@]1(Cl)C(Cl)=C(Cl)[C@@]2(Cl)C1(Cl)Cl` (stereo partly specified), in [2], the Potency is 49 µM (active). The Potency entry in test [3] and in [4] was “inactive” in each case.
As to `CC[C@H]1C[C@H]2[C@@H]3CCC4=CC(=O)CC[C@@H]4[C@H]3CC[C@]2(C)[C@H]1O`, the Potency result in test [2], in test [3], in test [4] and in [5] was “inactive” each time.
Take `CCOP(O)OCC`: the Potency result in test [2], in [3], in test [4] and in test [5] was “inactive” each time.
